ALOX12 inhib – inhibitors of human 12-lipoxygenase (ALOX12); P18054; purified 12-hLO, xylenol orange hydroperoxide absorbance; Potency, µM (titrated, usually from 57.1 µM), for the others: at the highest dose activity change, negative = inhibition, usual class: inhibitors; 0.12% of 150,000 active; further: potency means the concentration at half of the fitted maximal effect; nearly all actives have a fitted effect of over 55% in size
Target sequence (P18054 whole entry, looked up): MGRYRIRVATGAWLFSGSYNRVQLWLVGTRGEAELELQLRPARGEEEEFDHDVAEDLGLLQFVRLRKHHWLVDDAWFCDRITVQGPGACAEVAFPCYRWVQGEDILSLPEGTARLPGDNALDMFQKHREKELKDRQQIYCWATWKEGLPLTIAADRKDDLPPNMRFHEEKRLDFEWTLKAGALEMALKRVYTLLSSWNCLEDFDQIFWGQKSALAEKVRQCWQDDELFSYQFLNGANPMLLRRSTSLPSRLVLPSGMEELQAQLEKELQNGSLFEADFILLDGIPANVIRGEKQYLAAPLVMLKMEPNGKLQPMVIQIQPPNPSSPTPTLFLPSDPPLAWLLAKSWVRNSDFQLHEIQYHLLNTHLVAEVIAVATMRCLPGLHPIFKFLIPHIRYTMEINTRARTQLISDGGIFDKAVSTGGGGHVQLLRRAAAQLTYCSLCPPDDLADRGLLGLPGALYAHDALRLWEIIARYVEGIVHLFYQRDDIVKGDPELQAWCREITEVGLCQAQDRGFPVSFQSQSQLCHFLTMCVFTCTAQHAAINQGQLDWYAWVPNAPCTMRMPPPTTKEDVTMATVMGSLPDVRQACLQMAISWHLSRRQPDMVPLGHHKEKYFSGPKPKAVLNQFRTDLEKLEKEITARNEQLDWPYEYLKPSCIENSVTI
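150 nM 12hLO, 25 mM Hepes pH 7.0 + 0.01% Triton X-100; cpd preinc 15 min RT; 40 uM arachidonic acid, 30 min RT; Fe-XO 30 min; A573/A405 ratio as read-out.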
HPGD inh – blocks human HPGD enzyme activity; purified HPGD, NADH fluorescence kinetic, PGE2 substrate; Potency, µM, without a hit: top-dose activity change, negative = inhibition, usual class: inhibitors; 4.3% of 150,000 active; AID 894; active means well fitted inhibition curve with a large enough effect, not every such curve was filed as active; inconclusive means small, poorly fitted or top-dose-only effect, or another doubt; inactive means no such curve, though single readings can be large or run the other way; further: potency means the concentration at half of the fitted maximal effect
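20 nM HPGD preincubated 15 min at room temperature with compound in 50 mM Tris-HCl pH 8, 0.01% Tween 20. Started with 1 mM NAD+ and 30 uM prostaglandin E2; NADH fluorescence (360/450 nm) read 5 times over 30-s intervals, last minus first.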
NPSR antagonist – neuropeptide S receptor (human) antagonism, cAMP | Q6W5P4 | CHO-NPSR cells, cAMP TR-FRET, antagonist mode | Potency, µM (titrated, usually from 38.3 µM), without a hit: top-dose activity change, negative = inhibition, actives largely listed as inhibitors | 1% of 220,000 active; further: potency means the concentration at half of the fitted maximal effect; nearly all actives have a fitted effect of over 50% in size
IMPase Li inh – cell-permeable IMPase inhibitors with lithium potentiation; AID 1457; 0.35% of 210,000 active; CHO-M1 cells, IP1 TR-FRET (IP-One), carbachol + lithium; Potency, µM (doses to about 59.4 µM), for inactives: top-dose activity, negative = IMPase inhibition, most hits filed as inhibitors;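 further: IP1 builds up when IMPase is blocked and the TR-FRET signal falls; potency means the concentration at half of the fitted maximal effect; plate controls were basal vehicle for no effect and high inhibitor control for full effect; nearly all actives have a fitted effect of over 50% in size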
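Steps: plate 2000 CHO-M1 cells per well and culture 16–30 h; add compound and lithium; incubate 30 min, 37C; add d2-IP1 tracer and Eu cryptate anti-IP1 antibody in lysis buffer; read after 10 min at room temperature.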
IMPase cell inh – membrane-permeable compound that blocks inositol monophosphatase. inhibition (IP1 accumulation), % at 46.1 µM. 120,000 tested, under 10 active. CHO-M1 cells, IP1 accumulation, HTRF TR-FRET ratio. AID 901; active means well fitted curve in the direction sought with a large enough effect in the signal ratio, not every such curve was filed as active; inconclusive means small, poorly fitted or top-dose-only effect, or a change in a side signal; inactive means no such curve, though single readings can be large or run the other way; the % refers to the signal ratio;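 further: cells stimulated with carbachol in lithium chloride buffer; plate controls were DMSO basal wells for no effect and reference inhibitor wells for full effect; higher means more IMPase inhibition seen as more IP1 and lower FRET ratio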
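In this qHTS, compounds (final up to 46 uM) act on CHO-M1 cells that are then activated through the M1 receptor with carbachol, in pH 7.4 buffer containing 50 mM LiCl, for 30 min. IP1 accumulation is quantified by the IP-One immunoassay.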
ALDH1A1 block – blocks purified human ALDH1A1 activity | P00352 | Purified ALDH1A1, NADH fluorescence, propionaldehyde substrate | Potency, µM (series often up to 75.3 µM), without a hit: at the top dose activity, negative = inhibition, most hits filed as inhibitors | 7.3% of 220,000 active; active means well fitted inhibition curve with a large enough effect, not every such curve was filed as active; inconclusive means small, poorly fitted or top-dose-only effect, or another doubt; inactive means no such curve, though single readings can be large or run the other way;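 further: potency means the concentration at half of the fitted maximal effect; plate controls were no enzyme wells and a reference inhibitor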
An asterisk follows results filed as active; ? = inconclusive; nt = no result shown; ! = not confirmed by another sample; [ ] = remark or other dose. Sampled rows, rich in hits. Any-hit rate of the full collection: about 8.9%. Unless noted, the call rests on the fitted dose curve; in most records, active means well fitted curve in the direction sought with a large enough effect; inconclusive means small, poorly fitted or top-dose-only effect, or another doubt; inactive means no such curve, though single readings can be large; an effect the other way counts as inactive or inconclusive. Unless noted, on the % scale 0 is the no-effect control and ±100 the full control effect.

SMILES	ALOX12 inhib	HPGD inh	NPSR antagonist	IMPase Li inh	IMPase cell inh	ALDH1A1 block
Cc1ccccc1N=C/C=C1/C=C(c2ccccc2)OC(C)(C)O1	-9%	-19%	-16%[46.1 µM]	11%	nt	2.2µM*
CCn1cc(Br)c(C(=O)NN)n1	1%	-12%	1%[46.1 µM]	-7%[38.3 µM]	-2	25µM*
CCNC(=O)[C@H]1O[C@@H](n2cnc3c(N)nc(NCCc4ccc(CCC(=O)O)cc4)nc32)[C@H](O)[C@@H]1O	nt	nt	11%	nt	nt	nt
CC(C)C(=O)N1CCN(c2ccc(NC(=O)c3ccc([N+](=O)[O-])o3)cc2Cl)CC1	nt	nt	3.2µM*	-1%	nt	?
NS(=O)(=O)c1cccc(NC(=O)CN2CCc3ccccc32)c1	nt	nt	-2%	3%	nt	7.9µM*
COc1ccccc1OCc1ccc(C(=O)NN)cc1	2%	-1%	-5%[46.1 µM]	29%[38.3 µM]	-2	14µM*
OCCC1CN(Cc2ccn[nH]2)CCN1Cc1ccc(F)c(F)c1 (stereo not drawn)	nt	nt	-4%	0%	nt	2%
CN(Cc1ccccc1)C(=O)c1nc2ccccn2c1CNCCOc1cccnc1	nt	nt	6%	20%	nt	25µM*
COc1ccc(S(=O)(=O)N2CCCCCC2)cc1NC(=O)Cc1cc(OC)c(OC)c(OC)c1	-1%	0%	-7%	4%	nt	-17%
O=[N+]([O-])c1cncc([N+](=O)[O-])c1Nc1ccccc1Cl	nt	nt	13%	6%	nt	?
Cc1ccc(S(=O)(=O)Nc2ccc(NC(=O)CN3CCCCC3)cc2)cc1	-13%	2%	-8%[46.1 µM]	30%[38.3 µM]	3	-2%
CCC(=O)NC(=S)Nc1ccc(OC)cc1OC	-3%	-12%	10%	-5%	nt	5%
O=[N+]([O-])c1ccc2ncnc(Nc3ccc4c(c3)OCCO4)c2c1	nt	nt	-19%	23%	nt	0.35µM*
O=C(CNC(=S)N(Cc1ccccc1F)C1CCCCC1)NCCN1CCOCC1	nt	nt	-7%	-7%	nt	1.9µM*
CC(NC(=O)COC(=O)C1CSC2(C)CCC(=O)N12)C12CC3CC(CC(C3)C1)C2 (stereo not drawn)	nt	nt	-4%	10%	nt	4.5µM*
Cc1ccc(NC(=O)c2sc3nc(-c4ccc(F)cc4)ccc3c2N)cc1F	nt	nt	nt	nt	-8	nt
COc1ccccc1OCCC(=O)NCc1ccc2c(c1)OCO2	nt	nt	2%	4%	nt	4%
Cc1ccccc1NP(=O)(c1ccccc1)c1nc2ccccc2s1 (stereo not drawn)	nt	nt	-26%	2%	nt	?
CCOC(=O)c1nnn(-c2nc(OC)nc(N3CCCC3)n2)c1-c1ccccc1	-4%	-8%	-18%[46.1 µM]	2%[38.3 µM]	4	4%
CCc1ccc2nc(N3C(=O)C(O)=C(C(=O)c4ccco4)C3c3cccs3)sc2c1 (stereo not drawn)	6%	20µM*	10µM*	-29%	-13	-3%
Cc1cccc(C(=O)N2CCN(c3ncnc4c3cnn4-c3ccccc3)CC2)c1	0%	-4%	-16%[46.1 µM]	13%	12	10µM*
CCOC(=O)c1c(N)ssc1=S	-2%	25µM*	-11%[46.1 µM]	-5%	1	3.2µM*
COc1ccc(C(CNC(=O)c2ccc(S(=O)(=O)N(C)C)cc2)N2CCCC2)cc1 (stereo not drawn)	nt	nt	-4%	16%	nt	4.5µM*
COc1ccc(-c2cc(=O)c3ccccc3s2)cc1	-11%	7.9µM*	-20%[46.1 µM]	3%[38.3 µM]	10	?
COc1ccc(S(=O)(=O)Nc2cc3c4c(oc3c3ccccc23)CC(C)(C)CC4=O)cc1	-8%	-19%	?	8%[38.3 µM]	7	3.2µM*
SMILES	ALOX12 inhib	HPGD inh	NPSR antagonist	IMPase Li inh	IMPase cell inh	ALDH1A1 block
Cc1c(C(=O)NN)[nH]c2ccc([N+](=O)[O-])cc12	nt	nt	9%	nt	nt	7.9µM*
COc1ccc(NC(=O)/C(Cl)=C(/Cl)S(=O)Cc2ccccc2)cn1 (stereo not drawn)	-14%	?	1.3µM*	73%[38.3 µM]	15	13µM*
CC1CCN(S(=O)(=O)c2ccc3c(c2)oc(=O)n3CC(=O)N2c3ccccc3CC2C)CC1 (stereo not drawn)	-8%	-9%	-13%[46.1 µM]	9%[38.3 µM]	-2	5%
Cc1cc(NC(=O)COC(=O)C2CCCN2C(=O)c2cccs2)no1 (stereo not drawn)	-1%	-1%	-12%[46.1 µM]	12%[38.3 µM]	6	-2%
NS(=O)(=O)c1cccc(NC(=O)CSc2ncnc3ccccc23)c1	nt	nt	-23%	nt	nt	nt
CN1CCN(c2nc3c(c(=O)n(C)c(=O)n3C)n2Cc2cccc3ccccc23)CC1	2%	-8%	15%[46.1 µM]	42%[38.3 µM]	4	11µM*
CCc1nnc(NS(=O)(=O)c2ccc(N/C=C\C(=O)c3cccc(OC)c3)cc2)s1	nt	nt	-47%	15%	nt	-9%
CCOC(=O)NC(=O)CSc1nc2ccc([N+](=O)[O-])cc2[nH]1	nt	nt	-1%	-1%	nt	-5%
COC(=O)c1c(NC(=O)Nc2ccc(Cl)cc2)sc(C)c1C	1%	-22%	10µM*	?	-18	-16%
CC1=Cc2ccccc2C(C#N)N1C(=O)c1ccccc1 (stereo not drawn)	1%	-22%	-20%	13%	nt	-10%
COc1ccc2c(c1)C(NC(C)=O)C(=O)N2C (stereo not drawn)	-1%	2%	2%[46.1 µM]	-3%[38.3 µM]	4	1%
CCOc1ccc(NC(=O)CSc2nc3[nH]ncc3c(=O)n2-c2ccccc2OC)cc1	-2%	-9%	15%	-5%	nt	8.9µM*
CCn1nc(C(=O)Nc2cccc3ccccc23)c(Cl)c1Cl	-3%	-23%	-12%[46.1 µM]	17%[38.3 µM]	9	?
Cc1ccc(/C=C2/C(=O)c3ccc(C(=O)O)cc3C2=O)o1	nt	nt	12%	7%	nt	7.1µM*
C/C(CC(=O)Nc1cccc2c1CCCC2)=N\NC(=O)COc1ccccc1	-3%	-15%	9%	-7%	nt	9.5µM*
CCOc1ccc(-n2c(C)cc(/C=N\NC(=O)CC(=O)NC3CCCCC3)c2C)cc1	-8%	-8%	-3%	3%	nt	-8%
COc1ccccc1Cn1[nH]nnc1=S	nt	nt	-12%	nt	nt	4µM*
S=C(Nc1ccc2cn[nH]c2c1)Nc1ccccc1Cl	-4%	-15%	7%	-7%	nt	14µM*
CSC(=Nc1ccccc1)C1=C(O)COC1=O	39%	-2%	-3%[46.1 µM]	-6%	?	25µM*
CC(OC(=O)c1oc2ccccc2c1CSC1CCCCC1)C(=O)NC(N)=O (stereo not drawn)	3%	-17%	-1%	1%	nt	2µM*
COc1ccc(S(=O)(=O)N2CCN(C(=O)c3c(C)nn(-c4ccccc4)c3Cl)CC2)cc1	-14%	-16%	-15%[46.1 µM]	30%[38.3 µM]	9	32µM*
COc1cccc(NC(=O)C2C3CCC4C(CCC32)C4(Cl)Cl)c1 (stereo not drawn)	3%	-9%	-50%	16%	nt	7.9µM*
CC(C)=C1C(=O)NN(c2ccc(F)c(Cl)c2)C1=O	?	8.9µM*	-8%[46.1 µM]	-9%[38.3 µM]	1	-2%
COc1cc(O)c(C(CC(=O)N2CCN(c3ccccc3)CC2)c2cc(OC)c(OC)c(OC)c2)c(OC)c1 (stereo not drawn)	nt	nt	1%	nt	nt	nt
Cc1nc(NCC2CCCO2)c2nnn(Cc3ccccc3)c2n1 (stereo not drawn)	-3%	-27%	-25%[46.1 µM]	2%[38.3 µM]	1	22µM*

Screening data as filed in PubChem.
